A selection: hits, their analogues and other compounds. The true share with any hit is near 2.4%.
D2 ag-1: D2 dopamine receptor (human) agonism | P14416 | HEK293 T-REx D2 cells, calcium flux agonist mode | activation, % at 2 µM | 0.53% of 340,000 active | AID 485358;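 active = activation over 3 SD above normal in the single-dose calcium agonist read, cut at about 30% in these data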
Target sequence (P14416 whole entry, looked up): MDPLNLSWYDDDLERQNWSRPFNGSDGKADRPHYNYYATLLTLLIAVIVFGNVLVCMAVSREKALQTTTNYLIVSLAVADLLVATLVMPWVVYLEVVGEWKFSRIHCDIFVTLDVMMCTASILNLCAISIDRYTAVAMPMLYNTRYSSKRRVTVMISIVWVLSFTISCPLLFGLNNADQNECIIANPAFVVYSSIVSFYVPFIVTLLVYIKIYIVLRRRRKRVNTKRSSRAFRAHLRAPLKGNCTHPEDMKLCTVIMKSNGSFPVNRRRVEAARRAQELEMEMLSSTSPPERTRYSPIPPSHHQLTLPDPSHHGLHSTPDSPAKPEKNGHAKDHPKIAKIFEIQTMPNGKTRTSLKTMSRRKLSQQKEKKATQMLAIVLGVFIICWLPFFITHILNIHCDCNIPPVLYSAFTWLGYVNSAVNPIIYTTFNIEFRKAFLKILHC
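Agonism scored from kinetic calcium signal (1 read/sec, 180 s) following compound pin transfer, after a 10 s baseline. Cells: HEK293 Trex line expressing inducible D2 receptor coupled to calcium, dye-loaded after overnight culture at 30 C.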
D2 PAM-1: human D2 receptor positive allosteric modulation. P14416. DiscoveRx D2 beta-arrestin cells, luminescence, 90 min; 100% = 57 uM dopamine signal. potentiation, % (no concentration beside the values). 0.23% of 360,000 active; in the data active = potentiation above about 50%; inconclusive = mostly about 30% to 49%
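D2 cells co-treated with compound plus 50 nM dopamine (EC20) for 90 min at 37 deg C to detect potentiation. Beta-arrestin recruitment was read as enzyme-fragment luminescence after 1 h at ambient temperature. Full response was set by 57 uM dopamine.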
D2 ag-2: activates the human D2 dopamine receptor; AID 624465; activation, % (no concentration beside the values); P14416; 0.084% of 360,000 active; DiscoveRx PathHunter D2 beta-arrestin, luminescence, 90 min; 100% = 57 uM dopamine signal; in the data active = activation above about 40%; inconclusive = between about 15% and that limit
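DiscoveRx PathHunter D2 beta-arrestin cells (2,100/well) attached overnight, then compound-stimulated 90 min at 37 C in HBSS/10 mM HEPES/0.1% Tween-20 buffer; beta-galactosidase complementation read by luminescence after 1 h at ambient temperature. Dopamine 57 uM final (EC100) as control.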
D2 antag: antagonizes the human D2 dopamine receptor; P14416; HEK293 TREx D2 cells, calcium flux, dopamine EC80; inhibition, % at 10 µM; 2% of 340,000 active; in the data active = inhibition above about 30%; inactive = below that, where a call was filed
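Measurement of antagonist activity uses fluorescent calcium dye in inducible HEK293 T-REx D2 cells: 10 s baseline, compound addition with 180 s read, EC80 dopamine addition with a further 180 s read.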
D2 PAM-2: D2 dopamine receptor (human) potentiation; 0.34% of 340,000 active; P14416; potentiation, % at 10 µM; HEK293 T-REx D2, calcium flux, EC20 dopamine potentiation; AID 485347;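 active = potentiation over 3 SD above the plate norm, cut at about 30% in these data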
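Potentiation of an EC20 dopamine calcium response is measured in a force-coupled, tetracycline-inducible Hek293 Trex D2 line. Compound-only kinetic reads over 180 s flag agonists before dopamine addition.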
Each line names hits and unclear results; the compound was inactive in the other large screens.

CCOc1ccc(C(=O)O/N=C(\N)c2ccccn2)cc1	D2 PAM-1 54.9, D2 ag-2 inconclusive
CC(=O)c1c(C)[nH]c(C(=O)Nc2nc(C)cs2)c1C	D2 antag 33
COc1ccc(-c2c(-c3ccccc3)c(C(=O)C(=O)NCCCN(C)C)n3ccc4cc(OC)c(OC)cc4c23)cc1OC	D2 antag 48
CCN(Cc1ccc(OC)cc1)c1ccc(-c2nc(-c3ccncc3)no2)cc1[N+](=O)[O-]	none (no result: D2 PAM-1, D2 ag-2, D2 antag)
CC(Sc1nnc(-c2cc3ccccc3o2)n1-c1ccccc1)C(=O)O (stereo unspecified)	D2 antag 45
Cc1ccccc1C(=O)Nc1nnc(S(=O)(=O)N(C)Cc2ccc(Cl)cc2)s1	none (no result: D2 PAM-1, D2 ag-2, D2 antag)
CCn1nnc(NC(=O)c2ccco2)n1	D2 antag 69
COC(=O)C1=C(C(=O)c2ccc(C)cc2)C(c2ccc(O)c(OC)c2)n2nnnc2N1 (stereo unspecified)	none
Cc1cc(C)n(-c2nc3ccccc3n3nnnc23)n1	D2 PAM-2 32.8
CC(C)CCSc1nc2c(c(=O)[nH]c(=O)n2C)n1CCCc1ccccc1	D2 antag 35
Fc1ccccc1CNCc1ccc2c(c1)OCO2	none
O=S(=O)(Nc1cccc(-c2ccc(N3CCOCC3)nn2)c1)c1ccccc1C(F)(F)F	none (no result: D2 PAM-1, D2 ag-2, D2 antag)
Cc1ccc(-c2nc3ncccc3o2)cc1NC(=O)Cc1ccc(Cl)cc1	D2 PAM-2 31
Cc1ccc(CN2CCC(C(=O)NCCC(C)C)CC2)o1	D2 antag 30
COc1ccc(-c2nn(-c3ccccc3)cc2C(=O)Nc2ccc(C(=O)O)cc2)cc1	none
CCOC(=O)C1=C(O)C(=O)N(c2ccc(S(N)(=O)=O)cc2)C1c1ccc(OC)cc1OC (stereo unspecified)	D2 PAM-2 41.6
CCN(CC(=O)Nc1cc(Cl)ccc1C)C(=O)COc1cccc2c1OC(C)(C)C2	D2 antag 43
CCN1CCN(c2ncnc3c2cnn3-c2ccc(C)cc2)CC1	none (no result: D2 PAM-1, D2 ag-2, D2 antag)
COc1ccc(OC)c(NC(=O)CCN2CCN(Cc3ccccc3)CC2)c1	D2 ag-1 36
O=C(Nc1ccc(NC(=O)c2cccs2)cc1)c1ccc(Br)cc1	none (no result: D2 PAM-1, D2 ag-2, D2 antag)
Cc1c(NC(=O)CSCc2ccc(Br)cc2)c(=O)n(-c2ccccc2)n1C	D2 antag 42
Clc1ccc(SCCOCCN2CCc3ccccc3C2)cc1	D2 antag 50
CCC(c1nnnn1C1CCCC1)N1CCN(c2ccccc2F)CC1 (stereo unspecified)	none
CC1=CS/C(=C(/C#N)C(=O)NCc2ccco2)N1c1ccccc1	D2 antag 31
CC(C)N1CC(COc2ccc(Br)cc2)OC1=O (stereo unspecified)	D2 antag 41
COCCn1nnnc1CN1CCSCC1	none
Cc1ccc(-n2c(=O)c3oc4ccccc4c3n(Cc3cccc(F)c3)c2=O)cc1C	none (no result: D2 ag-1, D2 PAM-1, D2 ag-2, D2 antag)
COc1cc(C(=O)NCC(=O)NC(C)c2ccc(-n3ccnc3)cc2)cc(OC)c1OC (stereo unspecified)	none
Clc1ccccc1Cn1nnc2c(N3CCCC3)ncnc21	none
COc1ccc(Cl)cc1C(=O)NCCN(C)C	D2 antag 33
CCC(=O)Nc1cccc(-c2csc(-c3ccccc3)n2)c1	D2 antag 38
CC1CCCC(C)N1C(=O)Cn1cc(/C=C2/C(=O)Nc3ccccc32)c2ccccc21 (stereo unspecified)	D2 antag 32.3
O=C(NC1CCCCC1)c1cc(-c2ccccc2Cl)on1	none
Cc1cc(C)c(C)c(OCCCCN2CCCCC2)c1	D2 antag 55
O=C(COC(=O)c1ccc(Cl)c(S(=O)(=O)N2CCCCC2)c1)NCC1CCCCC1	D2 antag 44
COc1cc(OC)c2c(-c3ccccc3)cc(=O)oc2c1C(CC(=O)N1CCOCC1)c1ccc(N(C)C)cc1 (stereo unspecified)	D2 antag 31
O=C(O)CN1C(=O)COc2cc(S(=O)(=O)N3CCCC3)ccc21	D2 antag 30.8
Cc1ccc(-c2nnc(Nc3cccc(Cl)c3)c3ccccc23)cc1S(=O)(=O)N1CCCCC1	none (no result: D2 PAM-1, D2 ag-2, D2 antag)
c1ccc(-c2noc(CN3CCN(c4ccccc4)CC3)n2)cc1	none (no result: D2 ag-1, D2 antag, D2 PAM-2)
CCN(CC)S(=O)(=O)c1ccc(/C=C/C(=O)N(c2ccccn2)C2CCCCC2)cc1	none
COc1ccc(N(CC(=O)Nc2cccc(Cl)c2C)S(=O)(=O)c2c(C)nn(C)c2C)cc1	none (no result: D2 PAM-1, D2 ag-2, D2 antag)
Cc1nc2ccc(S(=O)(=O)NCC(=O)Nc3ccc(F)cc3F)cc2s1	none (no result: D2 PAM-1, D2 ag-2, D2 antag)
O=C(COc1ccc(Cl)cc1)NCCc1csc(-c2ccc(C(F)(F)F)cc2)n1	none (no result: D2 PAM-1, D2 ag-2, D2 antag)
COc1ccc(C(C)(C)C)cc1NC(=O)COC(=O)CSCc1c(C)noc1C	D2 antag 36.2
Cc1ccc(OCC(=O)O/N=C(\N)Cc2cccs2)cc1C	none (no result: D2 ag-1, D2 antag, D2 PAM-2)
Cc1c(Cl)cn2c(=O)cc(CN3CCN(c4ccc(F)cc4)CC3)nc2c1Cl	D2 ag-1 31.6 (no result: D2 PAM-1, D2 ag-2)
COc1cc(NC(=O)c2ccccc2-n2cnnn2)cc(OC)c1	none
N#C/C(=C/c1ccc(-c2ccc(S(N)(=O)=O)cc2)o1)C(=O)Nc1ccccc1	none
CCc1ncc(C(O)c2ccc(Cl)cc2)n1Cc1ccccc1 (stereo unspecified)	none (no result: D2 ag-1, D2 antag, D2 PAM-2)
CC(C)CN(c1ccccc1)S(=O)(=O)c1nnc(NC(=O)c2ccco2)s1	D2 antag 68
O=C(Cc1ccc(Cl)cc1)NNC(=S)NC(=O)c1cccnc1	D2 antag 40
CC(=O)c1cccc(NC(=O)c2ccc(C)c(S(=O)(=O)N3CCOCC3)c2)c1	D2 antag 50
CCOC(=O)C1CCCN(C(=O)c2ccccc2SCCOC)C1 (stereo unspecified)	D2 antag 30
CCN(c1ccccc1)S(=O)(=O)c1ccc(F)cc1	none
O=c1c(Cc2ccc(F)cc2)c(O)ccn1CCc1ccccn1	D2 antag 41
CC(=O)N1CCCc2cc(S(=O)(=O)N3CCC(C(=O)NCCC(C)C)CC3)ccc21	none (no result: D2 PAM-1, D2 ag-2, D2 antag)
CCC(CC)C(=O)NC12CC3CC(CC(C3)C1)C2	D2 antag 33
NC(N)=NC(N)=Nc1ccc2ccccc2c1	D2 antag 33

High-throughput results (PubChem)
